Only some compounds are listed: those with a hit (about 4.8% of all), similar ones and a draw of the others.
DAX1 inh-1 – DAX1 (NR0B1) inhibitors, primary screen, cell-based, HEK293, Gal4-DAX1, luciferase luminescence | HEK293 Gal4-DAX1 luciferase reporter | inhibition, % at 6.75 µM | 340,000 tested, 0.99% active | AID 504766, 2011;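 active = inhibition above the mean over all tested compounds plus 3 SD, cut at about 4.2% in these data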;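 also: 0% = DAX1-transfected cells with DMSO and 100% = empty-vector control cells with DMSO; inhibition shows as a rise in luminescence from relieved DAX1 repression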
Target sequence (P51843 207-470 limits assumed): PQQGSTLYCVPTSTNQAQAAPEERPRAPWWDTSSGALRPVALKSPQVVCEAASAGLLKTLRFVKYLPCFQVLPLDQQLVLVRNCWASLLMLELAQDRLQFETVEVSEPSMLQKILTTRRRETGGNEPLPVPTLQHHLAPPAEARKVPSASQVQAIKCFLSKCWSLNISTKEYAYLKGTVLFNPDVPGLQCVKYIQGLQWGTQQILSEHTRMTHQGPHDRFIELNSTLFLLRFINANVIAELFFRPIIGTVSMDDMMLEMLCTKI
SMARCA2 activ – SMARCA2 (BRM) function activators, primary screen, cell-based, luminescence, high throughput | MG213 cells, MMTV-luciferase reporter, dexamethasone, overnight | activation, % at 9.1 µM | 370,000 tested, 1% active; in the data active = activation above about 7.8%;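 also: 0% = vehicle wells and 100% = reference activator wells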
ssDAF-12 act – S. stercoralis DAF-12 nuclear receptor activators, primary screen, cell-based, luminescence, HEK293, GRIP1 co-expression, lit1-tk-luc; Nuclear hormone receptor DAF-12 (Strongyloides stercoralis); HEK293 ssDAF-12/GRIP1 lit1-tk-luc reporter; % of 3 µM dafachronic acid response; activation, % at 6.8 µM; 370,000 tested, 1% active; AID 652126, 2013;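 active = activation above the mean over all tested compounds plus 3 SD, cut at about 0.9% in these data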;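 also: 0% = DMSO-only wells and 100% = 3 µM delta7-dafachronic acid wells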
hgDAF12 agonist – H. glycines DAF-12 receptor agonists, primary screen, cell-based, luminescence, HEK293, GAL4 fusion, UAS-luciferase; 370,000 tested, 1.8% active; HEK293 GAL4-hgDAF12 UAS-luciferase reporter, agonist luminescence; normalized to butyrate control; activation, % at 6.8 µM; Nuclear hormone receptor DAF-12 (Heterodera glycines), GAL4 fusion;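 active = activation above a cutoff set at the mean of all screened compounds plus 3 SD, cut at about 10% in these data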;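 also: 0% = DMSO wells and 100% = sodium butyrate wells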
hcDAF12 agonist – H. contortus DAF-12 nuclear receptor activators, primary screen, cell-based, luminescence, HEK293, lit1-tk-luc reporter; activation, % at 6.8 µM; 370,000 tested, 1.4% active; HEK293 hcDAF-12 lit1-tk-luc reporter; 0% DMSO, 100% Δ7-dafachronic acid;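 active = activation above the mean of all tested compounds plus 3 SD, cut at about 5.5% in these data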;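 also: 100% = response to 3 µM Δ7-dafachronic acid high control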
DAX1 inh-2 – DAX1 (NR0B1) inhibitors on StAR promoter, primary screen, cell-based, luminescence, SF-1 (NR5A1), full-length DAX-1. AID 652010, 2013. inhibition, % at 6.8 µM. 370,000 tested, 1.1% active. HEK293T StAR-luciferase reporter, SF-1/DAX-1 repression relief;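 active = inhibition above the mean over all tested compounds plus 3 SD, cut at about 3.6% in these data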;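 also: 0% = DAX-1 cells with DMSO and 100% = cells lacking DAX-1 with DMSO; higher inhibition means more luminescence from relief of DAX-1 repression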
SMARCA2 act conf – SMARCA2 (BRM) function activators, confirmation, cell-based, luminescence, triplicate. 3,500 tested, 30% active. shares compounds with SMARCA2 activ. MG213 cells, MMTV-luciferase with dexamethasone, overnight; MG213 cells expressing E1A, Rb sequestered; DMSO wells 0%, reference activator 100%. AID 652260, 2013. activation, % at 9.1 µM;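 active = activation above its plate's cutoff, the mean activation of tested wells plus 3 SD, cut at about 7.9% in these data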
VP16 Luc act – GAL4-VP16 luciferase reporter activation, counter-screen for SMARCA2 (BRM) activator project, cell-based, pG5luc, luminescence, high throughput. shares compounds with SMARCA2 activ. HEK293 GAL4-VP16 pG5luc reporter; scaled: DMSO wells 0%, SAHA wells 100%. activation, % at 9.1 µM. 3,500 tested, 41% active. AID 686939, 2013;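 active = activation above the solvent-only control well mean plus 3 SD, averaged across control plates, cut at about 5.2% in these data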
* = called active by the depositor; nt = no result given; ! = repeats disagree.

SMILES	DAX1 inh-1	SMARCA2 activ	ssDAF-12 act	hgDAF12 agonist	hcDAF12 agonist	DAX1 inh-2	SMARCA2 act conf	VP16 Luc act
CC1Cn2c(nnc2-c2cccc(Cl)c2)S1 (configuration not stated)	0	3	-1	0	-1	1	nt	nt
CN1c2ccccc2C(=O)NC1c1ccc(Cl)cc1 (configuration not stated)	0	-5	-1	-1	-1	0	nt	nt
CCCCN(C)CCn1c(=S)[nH]c2ccc(N3CCOCC3)cc2c1=O	1	9.7*	-1	-2	-2	0	-1	2
CC1(C)CC(NC(=O)c2cc(Cl)ccc2Cl)CC(C)(C)N1	1	10*	-1	-1	4	-1	-3	0
NC(=S)N/N=C/c1coc2c(ccc3ccccc32)c1=O	3	13*	1	5	5	0	2	3
CCn1c(=O)n(CC(=O)N2CCN(C(C)=O)CC2)c(=O)c2ccccc21	nt	-3	-2	-2	-3	1	nt	nt
Cc1nc(N2CCN(C(=O)COc3ccccc3C)CC2)c2c3c(sc2n1)CCCC3	nt	nt	-3	-6	-7	nt	nt	nt
CCC(=O)Nc1ccc(NC(=O)c2ccco2)c(OC)c1	2	2	-1	4	-1	1	nt	nt
C=CC(C)N1C(=O)S/C(=C\c2ccc(N3CCOCC3)cc2C)C1=O (configuration not stated)	2	-3	-1	7	1	1	nt	nt
O=C(O)c1ccc(COc2ccc3ccccc3c2)o1	-1	8.6*	-1	10*	3	2	2	8.7*
O=C1NC(=O)C2(C=C(c3ccccc3)C(O)(c3ccccc3)C2)N1 (configuration not stated)	0	8.2*	-1	-1	-1	2	1	1
COc1ccc(/C=N/Nc2cc(C)nc3ccc(Br)cc23)cc1	1	9.4*	-1	4	1	0	4	1
CC(C)c1ccc(N(C(=O)c2ccco2)C(C(=O)NC2CCCC2)c2ccncc2)cc1 (configuration not stated)	1	8.0*	0	10*	4	1	3	3
CN1CCN(Cc2nc3ccccc3c(=O)n2Cc2nc(-c3ccc4ccccc4c3)cs2)CC1	0	8.2*!	-1	0	-2	-1	21*	0
COC(=O)[C@@]12CCCCC3=C1N(CCC3)C(=O)[C@H]2CC(=O)NCCCCc1ccccc1	nt	-3	-1	2	0	2	nt	nt
O=C(NCCCN1CCCC1=O)c1cccc(S(=O)(=O)Nc2ccccc2Cl)c1	-1	-1	-1	-1	0	-2	nt	nt
N/C(=N\OC(=O)c1ccc2c(c1)OCO2)c1cccc([N+](=O)[O-])c1	0	9.9*	-1	3	3	0	12*	9.4*
Cc1cc(=O)[nH]c(SCC(=O)c2ccc(O)c(O)c2)n1	0	4	-2	-1	-2	0	nt	nt
COc1cc2c(cc1NC(=O)CSc1nnc(-c3cccc(Cl)c3)n1Cc1ccco1)oc1ccccc12	nt	-4	-1	0	0	0	nt	nt
O=S1(=O)CC2c3ccccc3CCN2CN1Cc1ccc(F)cc1 (configuration not stated)	nt	-4	-2	-2	-1	-1	nt	nt
COc1ccc(C(=O)Nc2ccc3[nH]ccc3c2)cc1OC	3	5	-1	6	1	2	nt	nt
Cc1ccc(-c2cc3onc(-c4ccccc4)c3c(=O)n2C)cc1	3	-1	-2	-4	0	1	nt	nt
COc1cc(/C=N/NC(=O)c2nc(C)cc(C)n2)ccc1O	2	8.9*	-1	7	1	1	2	0
CCOc1ccc(N(CC(=O)Nc2ccc(C)cc2)S(=O)(=O)c2c(C)noc2C)cc1	3	-2	-2	1	0	0	nt	nt
Cc1ccc(-c2noc(CSc3ccccc3)n2)cc1	0	9.3*	0	12*	3	3.9*	3	8.2*
SMILES	DAX1 inh-1	SMARCA2 activ	ssDAF-12 act	hgDAF12 agonist	hcDAF12 agonist	DAX1 inh-2	SMARCA2 act conf	VP16 Luc act
C[C@H](NS(=O)(=O)c1ccc2c(c1)OCCCO2)C(=O)N1CCN(Cc2ccc(C#N)cc2)CC1	-1	8.8*	-1	4	2	0	-4	1
COc1ccc(C(=O)OCC(N)=O)cc1[N+](=O)[O-]	1	11*	-2	0	-1	0	3	1
Cc1ccc(/C=N/N2CCN(Cc3ccccc3)CC2)s1	2	-1	-1	3	2	1	nt	nt
Cc1cccc(NC(=O)COc2ccc3c(c2)CCC3)n1	1	9.7*	-1	6	2	3.8*	6	5.5*
O=C(COc1ccc(Cl)cc1)NCC(=O)N1CCC2(CC1)NCCc1[nH]cnc12	1	9.7*	-1	-3	-1	0	3	2
N#Cc1ccccc1NC(=O)c1ccc2c(Cl)c3c(nc2c1)CCCC3	3	4	-1	4	0	1	nt	nt
Oc1ccccc1CNc1cnc2ccccc2c1	2	11*	0	10	2	2	9.5*	8.8*
O=C(c1ccccc1)c1ccc2ccccc2n1	2	1	-1	1	-2	0	nt	nt
COC(=O)COc1ccc(NC(=O)c2ccco2)cc1	1	-1	-1	-1	0	0	nt	nt
Cc1ccc(OCC(O)CN2CCN(Cc3ccc4c(c3)OCO4)CC2)c(C)c1 (configuration not stated)	0	-3	-1	1	1	0	nt	nt
CNc1cncc(-c2ccc(F)cc2F)n1	nt	10*	-1	4	-1	1	0	1
COc1ccc(C)cc1-n1nnnc1SCC1CCCO1 (configuration not stated)	-1	-1	0	-1	2	-1	nt	nt

Screening results from PubChem BioAssay.
